# Experimental data: PubChem BioAssay (NCATS)
# A number with no mark means an inactive call. Records with an inconclusive call do not appear. Where a call stands in place of a potency, no number is given. The source made the active and inactive calls. Unless noted, calls follow the shape of the dose curve; as a rule, active = well fitted curve in the direction sought with a large enough effect; inconclusive = small, poorly fitted or top-dose-only effect, or another doubt; inactive = no such curve, though single readings can be large; an effect the other way counts as inactive or inconclusive.
# What was measured:
# [1] = qHTS assay for measurement of the activity of small molecule inhibitors on Zika virus induced Caspase-3 activity in human astrocytoma cells (AID 1224859)
# Method in brief: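 Percent inhibition of virus-induced caspase-3/7 signal is calculated against uninfected and ZIKV-infected control cells. Cells are SNB-19, infected at 2 FFU/cell for 6 h after 1 h compound exposure.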
# [2] = Natriuretic polypeptide receptor (hNpr1) antagonism - Pilot counterscreen GloSensor control cell line (AID 1347045; calls by dose curve; also: potency is read from the fitted curve at half-maximal effect)
# Method in brief: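 The SNP-driven cGMP luminescence signal (50 uM, 20 min, room temperature) was measured in GloSensor HEK293 control cells. Compounds were tested as a LOPAC titration series and preincubated for 30-50 min.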
# [3] = target: Atrial natriuretic peptide receptor 1 (Homo sapiens) (UniProt P16066); assay: Natriuretic polypeptide receptor (hNpr1) antagonism - Pilot screen (AID 1347049; calls by dose curve;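 also: HEK293 cells with hNpr1 and GloSensor cGMP luciferase stimulated by 0.1 nM hNppA; agonist-evoked cGMP luminescence read 20 min after hNppA addition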; also: potency is read from the fitted curve at half-maximal effect)
# Method in brief: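 Receptor antagonism read as cGMP-dependent luminescence in hNpr1/pGS-40F HEK293 cells: pre-read after 30 min compound exposure, post-read 20 min after hNppA agonist at 0.1 nM final, all at room temperature, protected from light; A-71915 titration as control.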
# [4] = NS1 protein of Zika virus - qHTS assay to identify small molecule inhibitors in human HEK 293 cells (AID 1347053); also: series mostly up to about 46 µM; nearly all actives have a fitted effect of over 55% in size
# Method in brief: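 Read-out is a two-antibody TR-FRET for ZIKV NS1, normalized between uninfected cells and infected cells. Compound added 1 h before MR766 infection at MOI 0.5; human HEK 293 cells incubated 24 h, 37 C.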
# [5] = qHTS assay to identify small molecule inhibitors of chordoma cells - UCH-1 (AID 1259355); also: nearly all actives have a fitted effect of over 55% in size; also: potency is read from the fitted curve at half-maximal effect; series mostly up to about 46 µM
# Method in brief: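 800 cells/well, overnight attach; compounds pinned at 15 concs, then auranofin/camptothecin/doxorubicin/rubitecan/topotecan combo added; 48hr 37 C, 5% CO2; CellTiter-Glo, 30min RT, luminescence.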
# [6] = qHTS assay to identify small molecule inhibitors of chordoma cells - UCH-2 (AID 1259356); also: potency is read from the fitted curve at half-maximal effect
# [7] = target: Hexokinase-4 (Homo sapiens) + Glucokinase regulatory protein (Homo sapiens) (UniProt P35557+Q14397); assay: qHTS assay for inhibitors of recombinant human GCK-GKRP interaction: HTRF assay (AID 743207)
# Method in brief: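 Steps: dispense GCK–GKRP complex (5 nM each, GST- and FLAG-tagged) with 2 uM S6P; pin in compounds; add XL665/Eu-cryptate-labelled antibodies; incubate 60 min at room temperature; read time-resolved FRET at 665 and 615 nm.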
# [8] = target: Atrial natriuretic peptide receptor 2 (Homo sapiens) (UniProt P20594); assay: Natriuretic polypeptide receptor (hNpr2) antagonism - Pilot subtype selectivity assay (AID 1347050; calls by dose curve)
# Method in brief: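 Antagonist mode: compounds (LOPAC1280, seven 1:5 dilutions) added 30 min before 1 nM hNppC stimulation of hNpr2-HEK293 cGMP-sensor cells; luminescence read before and 20 min after agonist at ambient temperature.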
# [9] = qHTS Assay for Identifying Gametocytocidal Compounds (AID 743244);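 also: actives lower the fluorescent signal which means gametocytes are killed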; conditions: P. falciparum 3D7 stage III-V gametocytes, alamarBlue, 72 h; max response: hits give low values
# Method in brief: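 3D7 gametocytes, stages III–V, 20,000/well; cpd 72 h, 37 °C/5% CO2; + alamarBlue 24 h; fluor. Ex 525/Em 598.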
# [10] = P-glycoprotein substrates identified in KB-8-5-11 adenocarcinoma cell line, qHTS therapeutic library screen (AID 1346987); also: nearly all actives have a fitted effect of over 65% in size; also: potency is read from the fitted curve at half-maximal effect
# Method in brief: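 Human cervical adenocarcinoma KB-8-5-11 cells, selected in colchicine to over-express P-gp and assayed without it, were exposed for 72 h to titrated compounds. An ATP-based luminescent viability signal gave AC50.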
# Chain of Atrial natriuretic peptide receptor 1 (Homo sapiens) (P16066 whole entry, looked up): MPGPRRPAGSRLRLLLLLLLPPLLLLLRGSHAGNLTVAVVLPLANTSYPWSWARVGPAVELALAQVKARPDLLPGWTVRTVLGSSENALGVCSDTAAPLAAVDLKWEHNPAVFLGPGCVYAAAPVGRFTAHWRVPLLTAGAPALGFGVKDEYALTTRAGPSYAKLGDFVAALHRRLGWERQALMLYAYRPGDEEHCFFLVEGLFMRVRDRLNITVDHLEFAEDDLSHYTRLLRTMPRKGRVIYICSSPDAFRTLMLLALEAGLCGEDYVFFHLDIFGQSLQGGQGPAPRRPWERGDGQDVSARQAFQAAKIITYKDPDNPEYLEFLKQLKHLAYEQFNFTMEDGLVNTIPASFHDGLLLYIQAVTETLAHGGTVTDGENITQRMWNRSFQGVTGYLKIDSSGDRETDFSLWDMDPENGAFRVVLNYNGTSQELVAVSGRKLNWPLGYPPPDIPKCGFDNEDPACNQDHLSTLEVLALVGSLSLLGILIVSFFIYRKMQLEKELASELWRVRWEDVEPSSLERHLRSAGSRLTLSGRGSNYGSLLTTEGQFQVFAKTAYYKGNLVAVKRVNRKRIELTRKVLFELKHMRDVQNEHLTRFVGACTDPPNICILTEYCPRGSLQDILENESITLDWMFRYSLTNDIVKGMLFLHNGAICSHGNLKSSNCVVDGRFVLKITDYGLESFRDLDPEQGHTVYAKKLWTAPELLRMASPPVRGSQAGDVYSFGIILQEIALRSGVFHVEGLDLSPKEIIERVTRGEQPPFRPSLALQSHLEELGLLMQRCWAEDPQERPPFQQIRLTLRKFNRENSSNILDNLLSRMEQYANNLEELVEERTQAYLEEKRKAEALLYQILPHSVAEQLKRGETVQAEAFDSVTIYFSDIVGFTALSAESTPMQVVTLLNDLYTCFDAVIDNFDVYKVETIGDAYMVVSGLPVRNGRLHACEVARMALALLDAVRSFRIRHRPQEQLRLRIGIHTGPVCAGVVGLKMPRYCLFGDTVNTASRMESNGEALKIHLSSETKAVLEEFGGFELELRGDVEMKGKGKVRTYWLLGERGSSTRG
# Chain of Atrial natriuretic peptide receptor 2 (Homo sapiens) (P20594 whole entry, looked up): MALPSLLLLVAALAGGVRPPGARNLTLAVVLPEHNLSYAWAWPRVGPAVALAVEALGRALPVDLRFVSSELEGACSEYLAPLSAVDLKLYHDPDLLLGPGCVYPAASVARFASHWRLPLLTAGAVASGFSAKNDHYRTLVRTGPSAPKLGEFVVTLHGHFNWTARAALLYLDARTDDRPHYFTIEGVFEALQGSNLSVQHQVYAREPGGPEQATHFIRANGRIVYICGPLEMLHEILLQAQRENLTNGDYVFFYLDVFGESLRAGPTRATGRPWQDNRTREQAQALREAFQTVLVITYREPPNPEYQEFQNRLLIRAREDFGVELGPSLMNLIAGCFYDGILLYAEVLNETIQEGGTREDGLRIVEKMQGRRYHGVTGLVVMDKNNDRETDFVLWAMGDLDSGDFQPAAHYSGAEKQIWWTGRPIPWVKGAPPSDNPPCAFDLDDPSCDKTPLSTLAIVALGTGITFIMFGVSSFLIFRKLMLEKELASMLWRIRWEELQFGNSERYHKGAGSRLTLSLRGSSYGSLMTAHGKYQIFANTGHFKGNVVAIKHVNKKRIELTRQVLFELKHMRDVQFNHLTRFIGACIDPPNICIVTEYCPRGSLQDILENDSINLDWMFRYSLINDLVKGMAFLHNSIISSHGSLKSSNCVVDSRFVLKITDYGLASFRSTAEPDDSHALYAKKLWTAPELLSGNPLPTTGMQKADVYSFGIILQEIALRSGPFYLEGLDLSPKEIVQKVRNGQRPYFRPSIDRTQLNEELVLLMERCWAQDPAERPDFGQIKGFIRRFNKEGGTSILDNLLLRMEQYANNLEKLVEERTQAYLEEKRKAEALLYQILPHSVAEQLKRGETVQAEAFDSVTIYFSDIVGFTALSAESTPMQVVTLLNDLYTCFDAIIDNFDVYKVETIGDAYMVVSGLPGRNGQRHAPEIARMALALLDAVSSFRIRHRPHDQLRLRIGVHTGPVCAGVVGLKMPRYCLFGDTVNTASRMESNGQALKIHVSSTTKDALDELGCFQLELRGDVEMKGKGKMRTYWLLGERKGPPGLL
# Chain of Hexokinase-4 (Homo sapiens) + Glucokinase regulatory protein (Homo sapiens) (P35557 whole entry, looked up): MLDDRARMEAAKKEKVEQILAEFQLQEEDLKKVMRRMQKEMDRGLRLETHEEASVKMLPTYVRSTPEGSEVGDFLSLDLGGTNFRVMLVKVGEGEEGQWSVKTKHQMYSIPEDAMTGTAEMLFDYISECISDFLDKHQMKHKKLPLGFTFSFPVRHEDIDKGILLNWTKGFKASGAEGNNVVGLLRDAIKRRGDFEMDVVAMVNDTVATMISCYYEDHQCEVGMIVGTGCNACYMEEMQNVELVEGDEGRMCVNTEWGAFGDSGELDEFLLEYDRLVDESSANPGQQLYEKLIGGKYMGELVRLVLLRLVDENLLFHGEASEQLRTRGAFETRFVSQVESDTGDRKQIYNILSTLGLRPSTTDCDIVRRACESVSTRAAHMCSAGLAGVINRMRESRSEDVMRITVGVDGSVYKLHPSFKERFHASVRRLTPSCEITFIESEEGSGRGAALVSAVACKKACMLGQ
# Chain of Hexokinase-4 (Homo sapiens) + Glucokinase regulatory protein (Homo sapiens) (Q14397 whole entry, looked up): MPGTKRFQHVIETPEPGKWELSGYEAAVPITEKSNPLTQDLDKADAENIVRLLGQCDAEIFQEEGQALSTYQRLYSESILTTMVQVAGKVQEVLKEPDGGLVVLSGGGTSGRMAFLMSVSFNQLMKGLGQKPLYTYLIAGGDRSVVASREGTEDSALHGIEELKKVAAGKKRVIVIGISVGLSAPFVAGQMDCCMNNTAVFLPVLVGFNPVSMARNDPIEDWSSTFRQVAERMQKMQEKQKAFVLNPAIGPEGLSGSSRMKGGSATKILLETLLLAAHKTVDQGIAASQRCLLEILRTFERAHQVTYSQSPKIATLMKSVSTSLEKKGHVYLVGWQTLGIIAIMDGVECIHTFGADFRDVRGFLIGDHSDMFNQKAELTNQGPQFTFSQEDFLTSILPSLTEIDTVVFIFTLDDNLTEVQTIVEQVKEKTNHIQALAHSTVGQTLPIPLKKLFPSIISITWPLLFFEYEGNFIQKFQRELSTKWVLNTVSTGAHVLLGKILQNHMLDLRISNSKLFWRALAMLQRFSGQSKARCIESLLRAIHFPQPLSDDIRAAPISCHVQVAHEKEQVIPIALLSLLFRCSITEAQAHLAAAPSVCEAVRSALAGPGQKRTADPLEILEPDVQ
compound,measurement,setting,value
NC(N)=Nc1ccc2[nH]c3c(c2c1)C[C@@]1(O)[C@H]2Cc4ccc(O)c5c4[C@@]1(CCN2CC1CC1)[C@H]3O5,outcome,[1],inactive
same,Potency,[2],6560 nM (active)
same,Potency,[3],19000 nM (active)
same,outcome,[4],inactive
Clc1ccc(C(Cn2ccnc2)OCc2csc3c(Cl)cccc23)c(Cl)c1 (stereo not drawn),Potency,[5],inactive
same,Potency,[6],inactive
CCCCCCC(C)(C)c1ccc([C@@H]2C[C@H](O)CC[C@H]2CCCO)c(O)c1,outcome,[7],inactive
same,outcome,[1],inactive
same,Potency,[3],inactive
same,Potency,[8],inactive
CCC1(c2ccccc2)C(=O)NC(=O)N(C)C1=O (stereo not drawn),max response,[9],-0.22%
same,Potency,[5],inactive
same,Potency,[6],inactive
same,Potency,[10],inactive
Cc1cc(C)cc(C(=O)OC2C[C@H]3CC[C@@H](C2)N3C)c1 (stereo partly drawn),Potency,[5],inactive
same,Potency,[6],inactive
O=C(CCl)c1ccc(Oc2ccc(C(=O)CCl)cc2)cc1,max response,[9],0.618%
same,Potency,[5],inactive
same,Potency,[6],inactive
same,Potency,[10],inactive
CCC(=O)O[C@@](Cc1ccccc1)(c1ccccc1)[C@@H](C)CN(C)C,Potency,[5],inactive
same,Potency,[6],inactive
same,Potency,[10],inactive
CC(=O)OO,Potency,[5],inactive
same,Potency,[6],inactive
same,Potency,[10],inactive
CCN(CC)C(=O)N[C@H]1C[C@@H]2c3cccc4[nH]cc(c34)C[C@H]2N(C)C1,Potency,[5],inactive
same,Potency,[6],inactive
[S]=[Sb](=[S])[S][Sb](=[S])=[S],Potency,[5],inactive
same,Potency,[6],inactive
same,Potency,[10],inactive
CCOc1ccc2c3c1O[C@H]1[C@@H](O)C=C[C@H]4[C@@H](C2)N(C)CC[C@@]341,Potency,[5],inactive
same,Potency,[6],inactive
same,Potency,[10],inactive
COc1ccc(OC)c([C@@H](O)[C@H](C)N)c1,max response,[9],0.514%
same,Potency,[5],inactive
same,Potency,[6],inactive
same,Potency,[10],inactive
Cc1ccccc1-n1c(C)nc2ccccc2c1=O,Potency,[5],inactive
same,Potency,[6],inactive
same,Potency,[10],inactive
O=c1ccc2cc(O[C@@H]3O[C@H](CO)[C@@H](O)[C@H](O)[C@H]3O)c(O)cc2o1,Potency,[5],inactive
same,Potency,[6],inactive
same,Potency,[10],inactive
FC(F)OC(F)(F)C(F)Cl (stereo not drawn),max response,[9],-4.54%
same,Potency,[5],inactive
same,Potency,[6],inactive
same,Potency,[10],inactive
CCCC(C)C1(CC)C(=O)NC(=O)NC1=O (stereo not drawn),max response,[9],-3.05%
same,Potency,[5],inactive
same,Potency,[6],inactive
same,Potency,[10],inactive
CCCCCCC(=O)O[C@H]1CC[C@H]2[C@@H]3CC[C@H]4CC(=O)C=C(C)[C@]4(C)[C@H]3CC[C@]12C,Potency,[5],inactive
same,Potency,[6],inactive
C[C@H]1CC[C@]2(NC1)O[C@H]1C[C@H]3[C@@H]4CC[C@H]5C[C@@H](O[C@@H]6O[C@H](CO)[C@H](O[C@@H]7O[C@H](CO)[C@@H](O)[C@H](O[C@@H]8OC[C@@H](O)[C@H](O)[C@H]8O)[C@H]7O[C@@H]7O[C@H](CO)[C@@H](O)[C@H](O)[C@H]7O)[C@H](O)[C@H]6O)CC[C@]5(C)[C@H]4CC[C@]3(C)[C@H]1[C@@H]2C,Potency,[5],12600 nM (active)
same,Potency,[6],2060 nM (active)
same,Potency,[10],20600 nM (active)
O=S(=O)(O)c1cc(O)ccc1O,max response,[9],6.77%
same,Potency,[5],inactive
same,Potency,[6],inactive
same,Potency,[10],inactive
CC(Cc1ccccc1)NC=O (stereo not drawn),max response,[9],-3.98%
same,Potency,[5],inactive
same,Potency,[6],inactive
same,Potency,[10],inactive
CN1c2ccccc2C(NCCCCCCC(=O)O)c2ccc(Cl)cc2S1(=O)=O (stereo not drawn),max response,[9],-8.42%
same,Potency,[5],inactive
same,Potency,[6],inactive
same,Potency,[10],inactive
CC(=O)O[C@H]1C[C@H](O[C@H]2[C@@H](O)C[C@H](O[C@H]3[C@@H](O)C[C@H](OC4CC[C@@]5(C)[C@H](CC[C@@H]6[C@@H]5CC[C@]5(C)[C@@H](C7=CC(=O)OC7)CC[C@]65O)C4)O[C@@H]3C)O[C@@H]2C)O[C@H](C)[C@H]1O[C@@H]1O[C@H](CO)[C@@H](O)[C@H](O)[C@H]1O (stereo partly drawn),Potency,[5],447 nM (active)
same,Potency,[6],259 nM (active)
same,Potency,[10],259 nM (active)
C[C@]12CC[C@H]3[C@@H](CCC4=C(Cl)C(=O)CC[C@@]43C)[C@@H]1CC[C@@H]2O,max response,[9],-5.5%
same,Potency,[5],inactive
same,Potency,[6],inactive
same,Potency,[10],13000 nM (active)
Clc1ccc(Cl)cc1,Potency,[5],inactive
same,Potency,[6],inactive
same,Potency,[10],inactive
O=C1CCCCC1CN1CCCCC1 (stereo not drawn),Potency,[5],inactive
same,Potency,[6],inactive
same,Potency,[10],inactive
CCC(C)(S(=O)(=O)CC)S(=O)(=O)CC,max response,[9],7.4%
same,Potency,[5],inactive
same,Potency,[6],inactive
same,Potency,[10],inactive
C[C@]12CC[C@H]3[C@@H](CCC4=C(O)C(=O)CC[C@@H]43)[C@@H]1CC[C@@H]2OC(=O)CCC1CCCC1,Potency,[5],inactive
same,Potency,[6],inactive
CC(=O)OC1CN2CCC1CC2 (stereo not drawn),Potency,[5],inactive
same,Potency,[6],inactive
same,Potency,[10],inactive
N#CC1(N2CCCCC2)CCCCC1,Potency,[5],inactive
same,Potency,[6],inactive
same,Potency,[10],inactive
CO[C@H]1[C@@H](O)C[C@H](O[C@H]2[C@@H](O)C[C@H](O[C@H]3[C@@H](O)C[C@H](O[C@H]4CC[C@@]5(C)[C@H](CC[C@@H]6[C@@H]5C[C@@H](O)[C@]5(C)[C@@H](C7=CC(=O)OC7)CC[C@]65O)C4)O[C@@H]3C)O[C@@H]2C)O[C@@H]1C,max response,[9],-9.7%
same,Potency,[5],355 nM [with auranofin plus four topoisomerase inhibitors] (active)
same,Potency,[6],58 nM (active)
same,Potency,[10],259 nM (active)
